# Assay outcomes from PubChem.
# ATXN viability: cell viability loss in ATXN counter-screen. 0.49% of 400,000 active. AID 651635. Potency, µM (series often up to 56.7 µM), actives largely listed as cytotoxic. S2 cells (HEK-293 line with an ATXN2-luciferase reporter) viability, CellTiter-Fluor protease fluorescence, 24 h; also: nearly all actives have a fitted effect of over 40% in size
# ATXN2 expr inh: reduces ATXN2 reporter expression in HEK-293 cells. HEK-293 ATXN2-luciferase reporter, luminescence, 24 h. Potency, µM (series often up to 57 µM), inactives show at the top dose activity change, negative = inhibition, actives largely listed as inhibitors. 0.72% of 360,000 active. AID 1745845; also: % is scaled to controls: 0 for no effect and ±100 for the full control effect; nearly all actives have a fitted effect of over 55% in size
#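 ATXN2-luciferase reporter cells (luciferase flanked by upstream and downstream ATXN2 gene portions) were treated 24 h at 37 °C with compounds at up to 57 uM. SteadyGlo luminescence gave expression; GF-AFC fluorescence gave viability.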
# HT1080 IDH1KD tx: HT-1080 IDH1 knockdown cell toxicity (counter line); Potency, µM (highest dose often 46.1 µM), without a hit: top-dose activity, negative = toxicity, actives largely listed as cytotoxic; AID 686971; HT-1080 IDH1 knockdown viability, ATP luminescence, 48 h; 2% of 360,000 active;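 also: 0% = DMSO wells and -100% = cell-free medium wells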
#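 Viability of IDH1-knockdown HT-1080 fibrosarcoma cells was assessed by CellTiter-Glo after 48 h at 37 °C with titrated compound; concentration-effect curves were classified by fit quality and response size.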
# HepG2 viability: kills HepG2 cells in TGF-b inhibitor counter-screen; HepG2 CAGA-GFP viability, ATP luminescence, 18 h; Potency, µM (doses to about 46.1 µM), for inactives: top-dose activity change, negative = cytotoxicity, most hits filed as cytotoxic; 0.76% of 410,000 active; AID 588856
#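 CellTiter-Glo luminescence gave cytotoxicity after 18 hours at 37 degrees C. The cells were HepG2 CAGA-GFP in 1% FBS DMEM, stimulated with 500 pg/mL TGF-beta after compound addition. %Activity was normalised to no-cell wells (complete cell-killing) and DMSO (no toxicity), and curves were fitted and classified.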
# HT1080NT lethal: kills 2HG-producing HT-1080-NT fibrosarcoma cells; AID 686970; Potency, µM (titrated, usually from 46.1 µM), for inactives: at the highest dose activity, negative = less viability, hits mostly cytotoxic; 1.6% of 360,000 active; HT-1080-NT fibrosarcoma viability, CellTiter-Glo ATP luminescence, 48 h;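 also: NT is the 2HG producing partner of a matched IDH1 knockdown line; 0% = DMSO-treated cells and -100% = media-only wells without cells; nearly all actives have a fitted effect of over 55% in size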
#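 Compounds were tested in concentration-response format on HT-1080-NT cells for 48 hours at 37 degrees C. Cell viability came from CellTiter-Glo luminescence; curves were classified by r2, response magnitude and activity.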
# TGFb SMAD3 inh: blocks TGF-b signaling. Potency, µM (doses to about 46.1 µM), for inactives: top-dose activity, negative = inhibition, actives largely listed as inhibitors. 1.2% of 410,000 active. HepG2 CAGA-GFP TGF-b/SMAD3 reporter, GFP fluorescence, 18 h; TGF-beta stimulated, 500 pg/mL final; also: % is scaled to controls: 0 for no effect and ±100 for the full control effect; nearly all actives have a fitted effect of over 65% in size
#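 TGF-beta reporter screen: HEPG2 CAGA-GFP, 1% FBS, 500 pg/mL TGF-beta final, 18 h; per-cell GFP summed per well; curves fitted and categorized by class.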
# Active calls of the source: *; i = inactive; ? = inconclusive; . = no result given. An excerpt weighted towards active compounds, which were near 3.8% of everything screened. Calls follow the shape of the dose curve; as a rule, active = well fitted curve in the direction sought with a large enough effect; inconclusive = small, poorly fitted or top-dose-only effect, or another doubt; inactive = no such curve, though single readings can be large; an effect the other way counts as inactive or inconclusive. Potency is read from the fitted curve at half-maximal effect.
SMILES,ATXN viability,ATXN2 expr inh,HT1080 IDH1KD tx,HepG2 viability,HT1080NT lethal,TGFb SMAD3 inh
CCCCCC(=O)NC(NC(=S)N1CCOCC1)C(Cl)(Cl)Cl (stereo not drawn),i,3%,-12%,-31%,-1%,?
CCN(Cc1ccccc1)c1ccc(/C=N/N=C(N)N)cc1,?,?,?,-81%,18µM*,?
COc1ccc(C(=O)/C=C/c2ccc(O)cc2)c(O)c1CC=C(C)C,.,?,23µM*,-82%,?,?
Oc1ccc(C=NNc2ccccn2)c(O)c1,?,?,?,1%,-27%,-6%
C/C(=N\Nc1cc(-c2ccccc2)nc(-c2ccc(Br)cc2)n1)c1cccc(N)c1,i,6%,18µM*,-33%,11µM*,?
c1cc2c3c(cccc3c1)NC1(CCC3(CC1)Nc1cccc4cccc(c14)N3)N2,.,.,?,-1%,21µM*,?
COc1ccc(N(Cc2cccs2)C(=O)COc2cc(C)c(Cl)c(C)c2)cc1,.,.,.,-28%,.,16µM*
COc1ccc(CNC(=S)Nc2ccc(OC)cc2)cc1,i,11%,5%,-4%,2%,25%
O=C(CS(=O)(=O)Cc1ccccc1)Nc1nc2c(s1)CCCC2,i,-1%,14%,2%,1%,?
Cc1ccc(C(=O)Nc2cccc(C(F)(F)F)c2)cc1NC(=O)c1csc(-c2ccncc2)n1,?,?,-19%,-56%,-11%,-7%
OC1(c2ccc(Cl)cc2)CCNCC1,i,-18%,.,.,.,.
Cn1c(-c2ccccc2)cc2c3no[n+]([O-])c3ccc21,?,?,4.1µM*,-19%,2.3µM*,?
Clc1ccc(-c2nc3ccc(Br)cn3c2Cc2cccc(Cl)c2)cc1,?,13%,15µM*,-5%,?,?
O=C(C1CCCN(c2ncnc3c2nc2n3CCCCC2)C1)N1CCN(c2cccc(Cl)c2)CC1 (stereo not drawn),14µM*,.,?,-38%,?,11µM*
Cc1cccc(C)c1NC(=O)C(=O)NCC(c1cccnc1)N1CCc2ccccc21 (stereo not drawn),.,.,.,-19%,.,-14%
O=c1nc2s/c(=C\c3ccc(-c4ccccc4[N+](=O)[O-])o3)c(=O)n2nc1-c1ccccc1,?,3%,0%,7%,-6%,2%
Nc1cccc2c1C(=O)N(C(=O)/C=C/c1ccc(F)cc1)C2=O,.,?,18µM*,0%,?,?
C#CCOCCOCCOCCNc1nc(N2CCOCC2)nc(N2CCN(C(=O)CCCCCCCCCCNC(=O)[C@@H](CCSC)n3cc(CCO)nn3)CC2)n1,i,-6%,1%,-12%,0%,-18%
CCOc1ccccc1C(=O)N(Cc1cc(OC)c(OC)c(OC)c1)c1ccccn1,i,-8%,.,-15%,.,-8%
C[C@@H](NC(=O)c1[nH]cnc1C(=O)Nc1ccccc1)c1ccccc1,?,?,-25%,-26%,-19%,14µM*
